In the library only some 1.2% were active in any assay of this set; here they are far more common.
HTT cytoprotect – cytoprotection in Huntington HTT-Q103 PC12 cell model | PC12 HTT-Q103 induced, cytoprotection, ATP luminescence, 40 h | Potency, µM (doses to about 56.4 µM), for inactives: cytoprotection (ATP increase), hits mostly activators | hit rate 0.14% among 230,000; further: potency means the concentration at half of the fitted maximal effect; % of control where 0% means no effect; nearly all actives have a fitted effect of over 45% in size
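Cells were plated at 1500 per well in phenol red-free DMEM with 5% equine and 5% calf serum. Tebufenozide (100 nM final) and compounds were added, then ATPlite reagent, and luminescence was read.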
GLA inh pH 4.5 – blocks human alpha-galactosidase A at pH 4.5. P06280. activity change, negative = inhibition, % at 105 µM. 230,000 tested, under 10 active. purified enzyme, 4-MU-alpha-Gal fluorescence, pH 4.5;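 further: 0% = full activity with enzyme and -100% = basal without enzyme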
HttQ103 aggreg – mutant huntingtin aggregation inhibition; Potency, µM (doses to about 46.1 µM), inactives show at the highest dose activity change, negative = inhibition, actives largely listed as inhibitors; AID 1688; PC12 HttQ103-GFP aggregates, Acumen cytometry, 40 h; hit rate 1.1% among 220,000; further: potency means the concentration at half of the fitted maximal effect; on the % scale 0 is the no-effect control and ±100 the full control effect; nearly all actives have a fitted effect of over 60% in size
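PC12 cells with ecdysone-inducible HTT exon1 Q103-GFP, induced by 100 nM tebufenozide, given compounds in a concentration series. GFP aggregates (1–25 um, 6 SD above background) counted in lysates by laser-scanning cytometry, 488 nm excitation.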
aGal spleen mod – inhibitors or activators of human alpha-galactosidase in spleen homogenate | Potency, µM (highest dose often 80 µM), for inactives: top-dose activity change, negative = inhibition, most hits filed as inhibitors | hit rate 0.008% among 240,000 | AID 2107 | human spleen homogenate, 4MU-alpha-Gal fluorescence, 40 min;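 further: potency means the concentration at half of the fitted maximal effect; 0% = enzyme with vehicle and -100% = no enzyme basal signal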
Target sequence (P06280 32-429 limits assumed): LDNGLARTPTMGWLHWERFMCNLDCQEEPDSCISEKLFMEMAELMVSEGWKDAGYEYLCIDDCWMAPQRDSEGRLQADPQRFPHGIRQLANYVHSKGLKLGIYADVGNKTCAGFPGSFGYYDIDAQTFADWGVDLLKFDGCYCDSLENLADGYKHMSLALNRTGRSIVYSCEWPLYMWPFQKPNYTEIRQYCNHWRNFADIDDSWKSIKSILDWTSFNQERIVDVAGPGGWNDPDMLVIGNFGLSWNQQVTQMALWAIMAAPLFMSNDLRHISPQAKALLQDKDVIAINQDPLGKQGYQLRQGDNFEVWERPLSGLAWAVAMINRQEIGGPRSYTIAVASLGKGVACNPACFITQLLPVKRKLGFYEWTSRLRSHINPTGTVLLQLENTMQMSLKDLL
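Inhibition or activation of alpha-galactosidase in human spleen homogenate is scored by 4-MU fluorescence after 40 min at 37C, pH 5.0, with 1 mM substrate. AC50s come from concentration-response fitted to the Hill equation.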
* hit, by the source's call; ? = inconclusive; · = not tested or not shown; [ ] = remark or other dose. The call rests on the fitted dose curve; in most records, active means well fitted curve in the direction sought with a large enough effect; inconclusive means small, poorly fitted or top-dose-only effect, or another doubt; inactive means no such curve, though single readings can be large; an effect the other way counts as inactive or inconclusive.

SMILES	HTT cytoprotect	GLA inh pH 4.5	HttQ103 aggreg	aGal spleen mod
C[C@H](NC(c1cccc2nc(O)c(O)nc12)P(=O)(O)O)c1ccc(Br)cc1 (some centres not stated)	·	·	·	-13.0%
CO/N=C/c1ccc(N2CCN(C(=O)c3ccc(Cl)cc3Cl)CC2)c([N+](=O)[O-])c1	-69.0%	-29.4	17.8µM*	5.6%
Cc1cc(C)n(-c2nc(C)nc(N)n2)n1	7.1%	-13.0	0.794µM*	-4.3%
CO/N=C/c1ccc(N2CCN(C(=O)c3cccc(C(F)(F)F)c3)CC2)c([N+](=O)[O-])c1	11.5%[10 µM]	-16.5	?	-3.2%
CCn1cc(C(=O)O)c(=O)c2cc(F)c(N3CCN(S(=O)(=O)c4ccc(NC(=O)OC)cc4)CC3)cc21	-11.1%[10 µM]	3.4	31.6µM*	-3.4%
C/C(=N\N=C(N)N)c1cccc(Cl)c1	-183.2%	5.1	5.01µM*	-4.4%
CC(C)(C)OC(=O)NCCc1nnc(SCc2ccccc2Cl)o1	-2.3%	-0.3	-26.5%	-1.0%
Cc1cccc(N2C(=O)CC(Sc3nc(C)cc(C)n3)C2=O)c1 (configuration not stated)	2.8%	1.5	2.5%[9.22 µM]	-4.0%
CCOC(=O)c1sc(NC(=O)CSc2nc3c(cc2C#N)CCCCC3)c(C#N)c1C	-24.6%	2.1	5.62µM*	1.9%
O=C(O)/C=C/C=C/c1ccccc1	·	4.4	·	17.8%
Cc1ccc(C(=O)C[n+]2cc(-c3ccc(C)cc3)n3c2CCCCC3)cc1	-75.6%	-4.1	0.891µM*	9.1%
CC1CC=CC2C1C(=O)N(Cc1ccccc1)C2c1ccc(-c2cc3ccccc3s2)cc1F (configuration not stated)	·	·	·	3.4%
COc1ccc(Nc2nc3ccccc3nc2NS(=O)(=O)c2cccs2)cc1	-39.2%	-10.7	22.4µM*	6.0%
CCCCCCCCCCOc1cc(OCCCCCCCCCC)cc(N(CC(=O)O)CC(=O)O)c1	·	·	·	-4.1%
CC(=O)Nc1ccc(SCC(=O)c2cc(C)n(-c3ccccc3)c2C)cc1	9.3%[10 µM]	-12.3	-11.0%	1.6%
CC(=O)OCC(NC(=O)C(C)NC(=O)OC(C)(C)C)C1OC(n2ccc(=O)[nH]c2=O)C(OC(C)=O)C1OC(C)=O (configuration not stated)	·	·	·	-21.2%
Cc1cc(C)c2nc(SC3CCOC3=O)cc(C)c2c1 (configuration not stated)	0.0%[10 µM]	-3.0	-11.5%	1.2%
C=C(C(C)=O)C(O)c1ccc(Cl)cc1 (configuration not stated)	·	-7.7	·	-14.3%
N#Cc1c(NCc2ccccc2)ccnc1NCc1cccnc1	11.4%[10 µM]	4.9	22.4µM*	1.1%
Cc1c(C(=O)Nc2ccc(Oc3ccccc3)cc2)sc2nc3n(c(=O)c12)CCC3	-44.1%	-8.2	4.47µM*	6.4%
Cc1ccc(Nc2ncnc3ccccc23)cc1	-4.4%[10 µM]	-26.5	-7.6%[9.22 µM]	2.3%
COc1ccc(CC(N)C(=O)NC2C(CO)OC(n3cnc4c(N(C)C)ncnc43)C2O)cc1 (configuration not stated)	-93.7%	1.8	12.6µM*	-8.9%
COC(=O)[C@H]1[C@@H]2C[C@H]3c4[nH]c5ccccc5c4CCN3C[C@@H]2CC[C@@H]1O	6.7%	·	·	·
COc1ccc(C(=O)CSc2nc(SC)ns2)cc1OC	-2.6%[0.074 µM]	2.7	-23.9%	-1.3%
CC1CCC(C(C)C)C(OC(=O)Cn2c(-c3ccc(F)cc3)[n+](C)c3ccccc32)C1 (configuration not stated)	-71.7%[10 µM]	0.4	?	-2.7%
SMILES	HTT cytoprotect	GLA inh pH 4.5	HttQ103 aggreg	aGal spleen mod
O=C(Oc1c(Cl)cc(Cl)c2cccnc12)c1ccco1	-60.1%	0.3	?	-4.4%
Cc1cccc(Nc2ncnc3ccccc23)c1	-6.6%[10 µM]	1.0	12.6µM*	-3.8%
O=C(c1cc(COc2c(F)cccc2F)on1)N1CCC(c2ccncc2)CC1	-34.9%	-19.8	20µM*	6.3%
CCC(=O)OCCNc1cc(Sc2nc3ccccc3s2)c2nonc2c1[N+](=O)[O-]	-151.3%	-2.3	?	3.6%
COc1cccc(/C=N/Nc2nc3ccccc3n3cnnc23)c1O	-42.2%[10 µM]	-16.2	8.91µM*	8.2%
c1ccc2c(c1)Cc1cc3cc4c(cc3nc1-2)OCO4	-116.0%	1.8	·	28.5%
CSc1nc2nc3c(cn2n1)C(=O)CC(c1ccccc1)C3 (configuration not stated)	2.4%	3.1	8.3%	2.7%
Cc1nc2ncnn2c(N2CCCC(C(=O)Nc3ccc4c(c3)CCC4)C2)c1C (configuration not stated)	-1.9%[10 µM]	10.7	10µM*	12.2%
Brc1cc(Br)c2nc(-c3cccs3)ccc2c1	-7.7%	-18.5	9.1%	4.7%
COc1cccc(-c2ccc3ncnc(N(C)C)c3c2)c1	-212.6%	·	·	50.1µM*
Oc1ccc(/C=N/Nc2ncc(Br)cn2)c(O)c1	36.4%[10 µM]	-11.7	12.6µM*	9.4%
CS(=O)(=O)N(CC(=O)NCc1ccncc1)Cc1ccc(Cl)cc1	-20.6%	1.6	0.631µM*	-7.5%
CSCC[C@H](NC(=O)[C@H](CC(C)C)NC(=O)[C@@H]1CCCN1C(=O)[C@H](Cc1ccccc1)NC(=O)[C@H](Cc1ccccc1)NC(=O)[C@H](CCC(N)=O)NC(=O)[C@H](CCC(N)=O)NC(=O)[C@@H]1CCCN1C(=O)[C@H](CCCCN)NC(=O)[C@@H]1CCCN1C(=O)[C@@H](N)CCCN=C(N)N)C(N)=O	·	·	·	3.3%
COc1ccccc1NS(=O)(=O)c1cc(NC(=O)c2ccc(Cl)nc2)ccc1Cl	33.4%[10 µM]	-2.6	25.1µM*	3.8%
Cc1ccc(S(=O)(=O)NCC(=O)NCc2ccncc2)cc1	14.0%[10 µM]	12.0	-4.7%	1.8%
COc1cc(NC(C)CCCN)c2ncccc2c1 (configuration not stated)	15.7%	-14.7	·	-8.2%
Oc1c(Cl)cc(Cl)c2cccnc12	-48.0%	-2.5	8.91µM*	10.8%
CCCC(=O)N1CCN(c2ccc(NC(=O)c3ccc([N+](=O)[O-])o3)cc2)CC1	-72.9%	-0.5	22.4µM*	-3.9%
O=C1c2ccccc2-n2c1nc1ccccc1c2=O	-168.0%	-12.7	11.2µM*	-6.8%
O=C(CN1CCOCC1)Nc1cccc(Br)c1	9.6%	-1.6	3.16µM*	-6.4%
Cc1cc(C)nc(NN=C(c2ccccc2)c2ccccc2)n1	22.2%[10 µM]	-12.1	17.8µM*	-4.4%
NCCCCCCC(O)(P(=O)(O)O)P(=O)(O)O	·	·	·	15.1%
OC1OC[C@H](O)[C@@H](O)[C@@H]1O (some centres not stated)	·	·	·	-4.3%
O=C(c1cc(COc2ccc(F)cc2Cl)on1)N1CCCC(OCc2cccnc2)C1 (configuration not stated)	-10.1%	-16.0	?	3.0%
N[C@@H](C(=O)O)[C@H](O)C(=O)O	23.9%[1.9 µM]	·	·	·
